Several values for one entry are separate records, joined by “and”; a condition that tells them apart may be missing. Equal entries are not always repeated. Results filed as inconclusive are left out. Where a call stands in place of a potency, no number is given. Some compounds were tested as several samples or in several runs, with calls that do not always agree. Activity calls are given as the source filed them. Calls follow the shape of the dose curve; as a rule, active = well fitted curve in the direction sought with a large enough effect in the repeat runs; inconclusive = weak or mixed curves; inactive = no such curve, though single readings can be large; an effect the other way counts as inactive or inconclusive. Residues, ends and D or L forms follow the SMILES beside them.

The nature of one experiment: Caspase-3/7 induction in CHO-K1 cells by small molecules, qHTS cell viability counter screen (AID 1346979). Also: nearly all actives have a fitted effect of over 35% in size. Also: potency is read from the fitted curve at half-maximal effect. To be noted: CellTiter-Fluor fluorescence, 17 h; series mostly up to 92.4 µM; activity change, negative = cytotoxicity: at the top concentration. The procedure, abridged:
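Multiplexed with Caspase-Glo 3/7 in CHO-K1 cells, this counter screen added CellTiter-Fluor after 16hr of compound exposure and recorded fluorescence 1hr later.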
Turning to `NC(N)=O`, the Potency is 5.15 µM (active) and inactive.
The same measure, in the same setting: under `O=C(c1ccccc1)C(O)c1ccccc1` (stereo not drawn) stands “inactive”; under `CCCCOC(=O)CC(CC(=O)OCCCC)(OC(C)=O)C(=O)OCCCC`, “inactive”.
The same measure, in the same setting: the value for `O=C(O)CCCCC(=O)O` was “inactive”; that for `CCCC(O)C(CC)CO` (stereo not drawn) was “inactive”.
On the same count and under the same terms, the value for `COC(=O)[C@H](Cc1ccccc1)NC(=O)[C@@H](N)CC(=O)O` (H-Asp-Phe-OMe) was “inactive”; that for `CCOc1ccc(NC(=O)CC(C)O)cc1` (stereo not drawn) was “inactive”; that for `O=c1ccc2ccccc2o1` was “inactive”.
With `CC(O)C(=O)O` (stereo not drawn), the Potency result is “inactive”.
Same read-out and setting: under `CC(O)CN(CCN(CC(C)O)CC(C)O)CC(C)O` (stereo not drawn) stands “inactive”.
The same measure, in the same setting: under `C[C@]12C=CC(=O)C=C1CC[C@@H]1[C@@H]2[C@@H](O)C[C@@]2(C)[C@H]1CC[C@]2(O)C(=O)CO` stands “inactive”.
Still for that read-out and setting: under `CC(C)(Oc1ccc(C2CC2(Cl)Cl)cc1)C(=O)O` (stereo not drawn) stands “inactive”; under `Oc1ccc(/C=C/c2cc(O)cc(O)c2)cc1`, 69.2 µM (active) and 61.1 µM (active); under `O=c1cc[nH]c(=S)[nH]1`, “inactive”.
On to `c1ccc2[nH]ccc2c1`, for which the Potency was 6.01 µM (active) and inactive.
On the same count and under the same terms, the value for `Cc1cc(=O)[nH]c(=S)[nH]1` was “inactive”.
For the compound `O=C(O)CCC(=O)O`, the Potency entry is “inactive”.
The same measure, in the same setting: under `CC(O)CO` (stereo not drawn) stands “inactive”; under `O=C1CN(/N=C/c2ccc([N+](=O)[O-])o2)C(=O)N1`, 60.9 µM (active) and 68.6 µM (active) and 33.5 µM (active).
Same read-out and setting: the value for `O=C(O)c1cc(N=Nc2ccc(S(=O)(=O)Nc3ccccn3)cc2)ccc1O` was 34.5 µM (active) and 54.5 µM (active) and 26.6 µM (active); that for `O=C(O)C(=O)O` was “inactive”; that for `Cc1cn([C@H]2C[C@H](N=[N+]=[N-])[C@@H](CO)O2)c(=O)[nH]c1=O` was 15.8 µM (active) and inactive.
On the same count and under the same terms, the value for `O=C(c1ccccc1)c1ccccc1` was “inactive”; that for `CC1(C)[C@@H]2CC[C@@]1(C)C(=O)C2` was “inactive”; that for `O=NO` was “inactive”.
As to `Nc1ccc(C(=O)O)cc1`, the Potency result is “inactive”.
Same read-out and setting: under `CC(=O)OCC(COC(C)=O)OC(C)=O` stands “inactive”; under `Cc1ccccc1C(OCCN(C)C)c1ccccc1` (stereo not drawn), “inactive”; under `C/C=C/c1ccc(OC)cc1`, “inactive”.
Same read-out and setting: the value for `CC(C)[C@@H]1CC[C@@H](C)C[C@H]1O` was “inactive”; that for `CCCC(CCC)C(=O)O` was “inactive”.
Same read-out and setting: the value for `O=C(O)c1cccnc1` was “inactive”; that for `NNC(=O)c1ccncc1` was “inactive”; that for `CCCCCCCCCCCCCCCC(=O)O` was “inactive”.
Consider `CCCCC(CC)COC(=O)/C=C/c1ccc(OC)cc1` (stereo not drawn), for which the Potency entry is “inactive”.
With `NC(=O)c1ccccc1O`, the Potency result was “inactive”.

The nature of a further experiment: Caspase-3/7 induction in CHO-K1 cells by small molecules, qHTS assay (AID 1346980). Also: nearly all actives have a fitted effect of over 15% in size. To be noted: CHO-K1 caspase-3/7 induction, Caspase-Glo luminescence, 17 h; series mostly up to 92.4 µM; caspase-3/7 activation: at the top concentration. The procedure, abridged:
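Wild-type cells were seeded at 1,500 per well and settled 5 hr at 37 C, 5% CO2, then exposed to DMSO-dissolved compounds for 17 hr. Caspase-Glo 3/7 reagent was added, and luminescence was read after 30min at room temperature.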
In the case of `NC(N)=O`, the compound was called inactive.
Same read-out and setting: the value for `O=C(c1ccccc1)C(O)c1ccccc1` (stereo not drawn) was “inactive”.
The same measure, in the same setting: the value for `CCCCOC(=O)CC(CC(=O)OCCCC)(OC(C)=O)C(=O)OCCCC` was “inactive”.
Same read-out and setting: under `O=C(O)CCCCC(=O)O` stands “inactive”; under `CCCC(O)C(CC)CO` (stereo not drawn), “inactive”.
Turning to `COC(=O)[C@H](Cc1ccccc1)NC(=O)[C@@H](N)CC(=O)O` (H-Asp-Phe-OMe), the compound was classed as inactive.
Same read-out and setting: the value for `CCOc1ccc(NC(=O)CC(C)O)cc1` (stereo not drawn) was “inactive”; that for `O=c1ccc2ccccc2o1` was “inactive”.
Same read-out and setting: the value for `CC(O)C(=O)O` (stereo not drawn) was “inactive”; that for `CC(O)CN(CCN(CC(C)O)CC(C)O)CC(C)O` (stereo not drawn) was “inactive”.
On the same count and under the same terms, under `C[C@]12C=CC(=O)C=C1CC[C@@H]1[C@@H]2[C@@H](O)C[C@@]2(C)[C@H]1CC[C@]2(O)C(=O)CO` stands “inactive”; under `CC(C)(Oc1ccc(C2CC2(Cl)Cl)cc1)C(=O)O` (stereo not drawn), “inactive”.
For the compound `Oc1ccc(/C=C/c2cc(O)cc(O)c2)cc1`, the compound was called inactive.
For `O=c1cc[nH]c(=S)[nH]1`, the outcome was inactive.
Same read-out and setting: under `c1ccc2[nH]ccc2c1` stands “inactive”; under `Cc1cc(=O)[nH]c(=S)[nH]1`, “inactive”; under `O=C(O)CCC(=O)O`, “inactive”.
On to `CC(O)CO` (stereo not drawn), for which the compound was classed as inactive.
For the compound `O=C1CN(/N=C/c2ccc([N+](=O)[O-])o2)C(=O)N1`, the compound was classed as inactive.
On the same count and under the same terms, under `O=C(O)c1cc(N=Nc2ccc(S(=O)(=O)Nc3ccccn3)cc2)ccc1O` stands “inactive”.
Still for that read-out and setting: the value for `O=C(O)C(=O)O` was “inactive”.
With `Cc1cn([C@H]2C[C@H](N=[N+]=[N-])[C@@H](CO)O2)c(=O)[nH]c1=O`, the compound was called inactive.
The same measure, in the same setting: under `O=C(c1ccccc1)c1ccccc1` stands “inactive”; under `CC1(C)[C@@H]2CC[C@@]1(C)C(=O)C2`, “inactive”.
`O=NO`: the call was inactive.
Still for that read-out and setting: under `Nc1ccc(C(=O)O)cc1` stands “inactive”; under `CC(=O)OCC(COC(C)=O)OC(C)=O`, “inactive”.
The same measure, in the same setting: under `Cc1ccccc1C(OCCN(C)C)c1ccccc1` (stereo not drawn) stands “inactive”; under `C/C=C/c1ccc(OC)cc1`, “inactive”.
`CC(C)[C@@H]1CC[C@@H](C)C[C@H]1O`: the compound was classed as inactive.
Same read-out and setting: the value for `CCCC(CCC)C(=O)O` was “inactive”; that for `O=C(O)c1cccnc1` was “inactive”; that for `NNC(=O)c1ccncc1` was “inactive”.
Same read-out and setting: under `CCCCCCCCCCCCCCCC(=O)O` stands “inactive”; under `CCCCC(CC)COC(=O)/C=C/c1ccc(OC)cc1` (stereo not drawn), “inactive”.
On the same count and under the same terms, under `NC(=O)c1ccccc1O` stands “inactive”.

The next experiment in a line: Caspase-3/7 induction in HepG2 cells by small molecules, qHTS cell viability counter screen (AID 1346981). Also: nearly all actives have a fitted effect of over 30% in size. Also: potency is read from the fitted curve at half-maximal effect. The settings on record: CellTiter-Fluor fluorescence, 17 h; series mostly up to 92.4 µM; activity change, negative = cytotoxicity: at the top concentration. Summed up:
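Steps: seed 2,000 HepG2 cells per well; incubate 5 hr at 37 C; pin-add compounds in DMSO; incubate 16 hr; add CellTiter-Fluor; after 1 hr at 37 C and 5% CO2, read fluorescence.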
With `NC(N)=O`, the Potency entry is “inactive”.
Take `O=C(c1ccccc1)C(O)c1ccccc1` (stereo not drawn): the Potency entry is “inactive”.
Still for that read-out and setting: the value for `CCCCOC(=O)CC(CC(=O)OCCCC)(OC(C)=O)C(=O)OCCCC` was “inactive”; that for `O=C(O)CCCCC(=O)O` was “inactive”.
As to `CCCC(O)C(CC)CO` (stereo not drawn), the Potency result was “inactive”.
Consider `COC(=O)[C@H](Cc1ccccc1)NC(=O)[C@@H](N)CC(=O)O` (H-Asp-Phe-OMe), for which the Potency result was “inactive”.
On to `CCOc1ccc(NC(=O)CC(C)O)cc1` (stereo not drawn), for which the Potency entry is “inactive”.
The same measure, in the same setting: the value for `O=c1ccc2ccccc2o1` was “inactive”; that for `CC(O)C(=O)O` (stereo not drawn) was “inactive”; that for `CC(O)CN(CCN(CC(C)O)CC(C)O)CC(C)O` (stereo not drawn) was “inactive”.
With `C[C@]12C=CC(=O)C=C1CC[C@@H]1[C@@H]2[C@@H](O)C[C@@]2(C)[C@H]1CC[C@]2(O)C(=O)CO`, the Potency result is “inactive”.
On to `CC(C)(Oc1ccc(C2CC2(Cl)Cl)cc1)C(=O)O` (stereo not drawn), for which the Potency result is “inactive”.
Consider `Oc1ccc(/C=C/c2cc(O)cc(O)c2)cc1`, for which the “activity change, negative = cytotoxicity” value was -10.6% [at 42.5 µM] (inactive).
Regarding `O=c1cc[nH]c(=S)[nH]1`, the Potency result was “inactive”.
Same read-out and setting: under `c1ccc2[nH]ccc2c1` stands “inactive”; under `Cc1cc(=O)[nH]c(=S)[nH]1`, “inactive”.
On the same count and under the same terms, under `O=C(O)CCC(=O)O` stands “inactive”.
Take `CC(O)CO` (stereo not drawn): the Potency entry was “inactive”.
Still for that read-out and setting: under `O=C1CN(/N=C/c2ccc([N+](=O)[O-])o2)C(=O)N1` stands 48.4 µM (active) and 61.1 µM (active) and 29.8 µM (active); under `O=C(O)c1cc(N=Nc2ccc(S(=O)(=O)Nc3ccccn3)cc2)ccc1O`, 27.4 µM (active) and 48.6 µM (active) and 23.7 µM (active).
On the same count and under the same terms, under `O=C(O)C(=O)O` stands “inactive”; under `Cc1cn([C@H]2C[C@H](N=[N+]=[N-])[C@@H](CO)O2)c(=O)[nH]c1=O`, “inactive”.
On the same count and under the same terms, the value for `O=C(c1ccccc1)c1ccccc1` was “inactive”.
As for `CC1(C)[C@@H]2CC[C@@]1(C)C(=O)C2`, the Potency entry was “inactive”.
The same measure, in the same setting: under `O=NO` stands “inactive”.
Regarding `Nc1ccc(C(=O)O)cc1`, the Potency result was “inactive”.
For the compound `CC(=O)OCC(COC(C)=O)OC(C)=O`, the Potency result was “inactive”.
With `Cc1ccccc1C(OCCN(C)C)c1ccccc1` (stereo not drawn), the Potency result is “inactive”.
Same read-out and setting: under `C/C=C/c1ccc(OC)cc1` stands “inactive”.
On the same count and under the same terms, under `CC(C)[C@@H]1CC[C@@H](C)C[C@H]1O` stands “inactive”; under `CCCC(CCC)C(=O)O`, “inactive”.
For `O=C(O)c1cccnc1`, the Potency result is “inactive”.
On the same count and under the same terms, under `NNC(=O)c1ccncc1` stands “inactive”; under `CCCCCCCCCCCCCCCC(=O)O`, “inactive”.
On the same count and under the same terms, the value for `CCCCC(CC)COC(=O)/C=C/c1ccc(OC)cc1` (stereo not drawn) was “inactive”; that for `NC(=O)c1ccccc1O` was “inactive”.

The record behind these values is PubChem BioAssay (Tox21).
